Pf growth 48h: inhibits P. falciparum growth in the first generation, 48 h. P. falciparum luciferase growth in erythrocytes, 48 h. Potency, µM (series often up to 28.7 µM), for inactives: at the top dose activity change, negative = inhibition, most hits filed as inhibitors. hit rate 5.9% among 310,000. AID 504832; also: potency is read from the fitted curve at half-maximal effect
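Luminescence readout; reporter = integrated firefly luciferase in P. falciparum. RBC culture at 2% hematocrit, 0.1% parasitemia final, 37 C/5% CO2; decreased signal taken as growth inhibition.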
MARV entry inh: Marburg virus entry inhibition | Potency, µM (titrated, usually from 37.8 µM), without a hit: at the top dose activity change, negative = inhibition, actives largely listed as inhibitors | hit rate 1.8% among 300,000 | Marburg virus pseudotyped entry inhibition, cell reporter; calls by dose curve; tested in HEK293 cells; also: potency is read from the fitted curve at half-maximal effect
Pf growth 96h: P. falciparum growth inhibition at 96 hour, primary screen for plastid delayed-death inhibitors | P. falciparum luciferase reporter growth, 96 h | hit rate 6.9% among 320,000 | Potency, µM (series often up to 28.7 µM), for inactives: at the top dose activity change, negative = inhibition, usual class: inhibitors; also: potency is read from the fitted curve at half-maximal effect
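Plates of compound plus infected erythrocytes (2% hematocrit, 0.05% parasitemia final) incubate 96 hours, 37 C, 5% CO2. Detection reagent added; reduced luminescence from the parasites' luciferase reporter flags inhibition.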
Lassa entry inh: Lassa virus entry inhibition; Lassa virus pseudotype entry inhibition, cell reporter; hit rate 1.2% among 300,000; AID 540256; Potency, µM (series often up to 37.9 µM), without a hit: top-dose activity change, negative = inhibition, usual class: inhibitors; calls by dose curve; tested in HEK293 cells; also: potency is read from the fitted curve at half-maximal effect; nearly all actives have a fitted effect of over 50% in size
HCMV inh: human cytomegalovirus inhibition. hit rate 4.5% among 410,000. activity change, negative = inhibition, % at 57.5 µM. AID 1259415. HFF cells, HCMV-luciferase reporter, 72 h; active compounds read low; in the data active = activity change below about -60%; inconclusive = no clear call, values can overlap the other calls; inactive = above about -39%
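Screen run at 2 compound doses on HFFs infected with reporter HCMV, MOI 1 PFU/cell. Luciferase activity from cell lysates at 72 h post infection gave inhibition relative to buffer-only and Salinomycin wells.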
HCV inh: blocks hepatitis C virus. Huh7.5.1 HCVcc-Cre infection, luciferase reporter, 44 h. Potency, µM (series often up to 41.8 µM), without a hit: at the top dose activity change, negative = inhibition, hits mostly inhibitors. hit rate 3.4% among 340,000. AID 651820; also: potency is read from the fitted curve at half-maximal effect
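Infectious HCV cell culture screen: compound-treated cells (1,000/well, pre-plated 4 h) are infected with HCVcc-Cre at roughly 0.5 moi and grown 44 h. Infection is quantified by luciferase signal after 15 min substrate incubation at room temperature.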
Active calls of the source: *; ? = inconclusive; nt = no result shown; [ ] = remark or other dose. Shown are actives, neighbours in structure and some others; about 14% of the full set was active somewhere. Unless noted, calls follow the shape of the dose curve; as a rule, active = well fitted inhibition curve with a large enough effect; inconclusive = small, poorly fitted or top-dose-only effect, or another doubt; inactive = no such curve, though single readings can be large or run the other way. % is scaled to controls: 0 for no effect and ±100 for the full control effect.

SMILES | Pf growth 48h | MARV entry inh | Pf growth 96h | Lassa entry inh | HCMV inh | HCV inh
O=C(Nc1cccc(S(=O)(=O)Nc2ccc(Cl)cc2)c1)c1ccc(Cl)nc1 | -9.6% | ? | ? | ? | -94.6* | 1.58µM*
CCc1nn(CCCC(=O)NCc2cc(Br)ccc2OC)c(=O)c2cc3occc3n12 | ? | ? | 12.2% | -6.8%[46.1 µM] | -36.9 | 10µM*
COc1ccc(-c2nc(C#N)c(N3CCc4ccccc4C3)o2)cc1OC | 0.5% | ? | -24.2% | ? | -8.8 | 11.2µM*
CC(C)Oc1ccc(C(=O)NCC(=O)N2CCN(S(=O)(=O)/C=C/c3ccccc3)CC2)cc1 | 14.7µM* | nt | ? | nt | -30.1 | ?
COc1ccc(Nc2nc3ccc(C)cc3nc2-n2nc(C)cc2C)cc1Cl | nt | -1.0%[46.1 µM] | nt | 14.5%[46.1 µM] | -5.1 | nt
ClC(Br)=C(n1cnc2ccccc21)n1cnc2ccccc21 | 10.4µM* | -28.4% | 2.9% | 19.6% | -10.0 | ?
CCN(C(=O)c1cn(C)c(=O)c2cc(OC)c(OC)cc12)c1cc(C)ccc1C | 9.28µM* | -1.3% | 71.5% | ? | 25.5 | -21.2%
COc1cccc(C2=CC(c3ccc(OC)c(OC)c3)NC(=S)N2)c1 (stereo not given) | 10.4µM* | nt | ? | nt | 37.3 | ?
CCOC(=O)N1CCC(n2c(SCC(=O)Nc3ccccc3OC)nc3ccccc3c2=O)CC1 | 10.4µM* | ? | -4.0% | -23.1% | ? | ?
CCOc1ccc(Cl)cc1CSc1n[nH]c(CC)n1 | ? | -2.2% | 34.4% | 4.1% | -34.3 | 11.2µM*
CCc1nn2c(=O)c(F)c(N3CCNCC3)nc2s1 | nt | nt | nt | nt | -104.6* | nt
COc1ccc(CC(=O)NNC(=O)c2nn(Cc3ccccc3)c(=O)c3ccccc23)cc1OC | 3.29µM* | nt | ? | nt | -32.1 | -2.9%
CCN1C(=O)[C@H]2[C@@H](c3ccc(-c4ccccc4)cc3)N[C@@](CC(C)C)(C(=O)OC)[C@H]2C1=O | 8.28µM* | nt | 9.28µM* | nt | 0.3 | 0.7%
O=[N+]([O-])c1ccc(SN2CCCCC2)c([N+](=O)[O-])c1 | nt | nt | nt | nt | 11.9 | nt
COc1ccc(C(C)=O)cc1Cn1c(C)c(C(=O)NCc2ccc(C(C)C)cc2)sc1=O | nt | nt | nt | nt | 2.7 | nt
COc1cccc(S(=O)(=O)NCc2ccc(C(=O)N3CCN(c4ccccc4OC)CC3)cc2)c1 | 7.38µM* | nt | ? | nt | -8.6 | nt
CC(=O)Nc1ccc(NC(=O)c2oc3c(c2C)-c2nn(Cc4ccccc4Cl)cc2CC3)cc1 | nt | nt | nt | 19.6%[46.1 µM] | -31.7 | nt
OCCN1CCN(CCOc2ccccc2-c2ccccc2)CC1 | -13.4% | ? | -34.5% | ? | -23.2 | 15.6%
COc1ccc2cc(C3=CCCCC3)ncc2c1 | 123.8% | nt | 121.3% | nt | 161.3 | -16.2%
Cc1nn(-c2ccccn2)c(C)c1Oc1ccccc1O | nt | 10.0% | 2.62µM* | ? | 48.0 | -29.2%
CCCN(CC(=O)Nc1ccccc1C)C(=O)c1ccc(S(=O)(=O)N2CCC(C)CC2)cc1 | ? | -27.8% | -15.2% | -5.9% | -17.8 | -7.2%
CCCc1cc(O)c2c(C)cc(=O)oc2c1 | ? | -3.3% | 11.7µM* | 0.0% | 12.0 | -8.2%
CCc1ccc(CN2CCN(Cc3ccc(SC)cc3)CC2)cc1 | ? | ? | 8.6% | ? | ? | 10µM*
COCC=CC1=CC2=CC(=O)C(C)(OC(=O)c3cnc4ccccc4n3)C(=O)C2=CN1Cc1ccc(OC)cc1 (stereo not given) | nt | -2.4%[14.2 µM] | nt | nt | nt | nt
Fc1ccc(Nc2nc(-c3ccncc3)nc3ccccc23)cc1F | ? | 7.08µM* | ? | 6.3%[46.1 µM] | 11.8 | 11.2µM*
SMILES | Pf growth 48h | MARV entry inh | Pf growth 96h | Lassa entry inh | HCMV inh | HCV inh
CC(=O)OC[C@H]1O[C@H](C#Cc2ccc(C)cc2C)C=C[C@H]1OC(C)=O | nt | -2.3%[14.2 µM] | nt | -33.0%[14.3 µM] | nt | nt
Cc1ccc2c(c1)N(CCC(=O)NCc1ccccc1Cl)C(=O)CO2 | nt | -2.2%[46.1 µM] | nt | 2.3%[46.1 µM] | -31.3 | nt
CCC1(O)C(=O)OCc2c1cc1n(c2=O)Cc2cc3c(N)cccc3nc2-1 (stereo not given) | nt | ? | nt | ? | -98.4* | ?
S=C(NC1CCCCCC1)NC1CCCC1 | 8.5% | ? | 0.0% | ? | -4.9 | -20.2%
Cc1ccc(CNC(=O)c2ccccc2NC(=O)CN2CC(C)OC(C)C2)cc1 (stereo not given) | -13.9% | -20.5%[46.1 µM] | -13.6% | 5.5% | -6.9 | -29.7%
O=C(Nc1cccn(Cc2c(F)cccc2Cl)c1=O)NC1CCCCC1 | -17.2% | nt | 12.0% | nt | ? | ?
Cc1ccc(C2c3c(-c4ccccc4O)n[nH]c3C(=O)N2CCCO)cc1 (stereo not given) | nt | -8.2%[46.1 µM] | nt | ? | 22.5 | nt

Screens (PubChem)
